# BoNT-A LC inh2 = BoNT/A light chain protease inhibitors, primary screen, biochemical, flow cytometry, MLPCN library; Botulinum neurotoxin type A light chain protease (Clostridium botulinum A str. ATCC 3502); multiplex microsphere protease substrate cleavage; inhibition, % at 10 µM; 360,000 compounds, 0.17% hits; AID 588499, 2011; note: plate controls were buffer without enzyme for full effect and enzyme alone for no effect
# BoNT-F LC inh = BoNT/F light chain protease inhibitors, primary screen, biochemical, flow cytometry, MLPCN library | Botulinum neurotoxin type F light chain protease (Clostridium botulinum) | Multiplex microsphere protease cleavage assay | inhibition, % at 10 µM | 360,000 compounds, 0.22% hits | AID 588497, 2011; in the data active = inhibition above about 35%, passing the limit was not always enough; inconclusive = no clear call, values can overlap the other calls; note: plate controls were buffer without enzyme for full effect and enzyme alone for no effect
# Autofluor counter = counter-screen for toxin protease inhibitors: compound fluorescence. compound autofluorescence counterscreen, microsphere flow cytometry; stronger effect = higher value. fluorescence intensity (concentration not given with the values). 360,000 compounds, 3.1% hits; in the data active = fluorescence intensity above about 16000; inconclusive = no clear call, values can overlap the other calls
# Vc quorum ag = inducers of Vibrio cholerae quorum light production without autoinducers, primary screen, BH1578 luxS cqsA deficient, single point; activation, % at 18.7 µM; V. cholerae BH1578 lux reporter, luminescence, 6 h; 350,000 compounds, 0.16% hits; in the data active = activation mostly above about 9.7%, no sharp cut-off; inconclusive = no clear call, values can overlap the other calls; inactive = mostly below about 3.7%
# Anthrax LF inh2 = Bacillus anthracis LF protease inhibitors, primary screen, biochemical, multiplex microsphere, MLPCN library. Lethal factor (Bacillus anthracis), P15917. multiplex microsphere protease cleavage assay. inhibition, % at 10 µM. 360,000 compounds, 0.12% hits. AID 588501, 2011; note: plate controls were buffer without enzyme for full effect and enzyme alone for no effect
# Target sequence (P15917 whole entry, looked up): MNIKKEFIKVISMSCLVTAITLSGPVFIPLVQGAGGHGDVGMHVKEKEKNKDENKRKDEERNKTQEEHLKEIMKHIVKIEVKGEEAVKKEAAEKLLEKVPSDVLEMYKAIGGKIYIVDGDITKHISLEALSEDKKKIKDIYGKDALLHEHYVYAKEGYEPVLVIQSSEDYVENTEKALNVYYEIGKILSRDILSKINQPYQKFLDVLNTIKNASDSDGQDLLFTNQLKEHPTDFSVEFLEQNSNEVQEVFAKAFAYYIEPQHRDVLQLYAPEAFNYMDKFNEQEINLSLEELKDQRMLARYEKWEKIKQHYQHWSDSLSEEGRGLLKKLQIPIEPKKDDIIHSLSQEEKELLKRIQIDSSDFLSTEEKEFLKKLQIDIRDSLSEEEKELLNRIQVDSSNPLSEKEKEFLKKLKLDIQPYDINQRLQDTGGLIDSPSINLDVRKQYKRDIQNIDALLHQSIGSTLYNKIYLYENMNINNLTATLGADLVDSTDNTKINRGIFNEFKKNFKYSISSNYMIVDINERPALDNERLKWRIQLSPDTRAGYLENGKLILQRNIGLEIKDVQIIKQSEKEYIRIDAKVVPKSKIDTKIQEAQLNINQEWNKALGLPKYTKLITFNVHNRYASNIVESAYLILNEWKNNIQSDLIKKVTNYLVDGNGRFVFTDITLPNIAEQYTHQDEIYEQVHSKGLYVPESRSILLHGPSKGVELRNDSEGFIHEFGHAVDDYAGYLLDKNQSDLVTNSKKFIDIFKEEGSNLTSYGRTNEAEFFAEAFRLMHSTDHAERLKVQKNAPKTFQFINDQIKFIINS
# Numbers without * were called inactive; i = inactive; ? = inconclusive; nt = not tested or not shown. In the library only some 3.5% were active in any assay of this set; here they are far more common. Cut-off read from the data, not from the text of the source, unless noted: active = inhibition above about 30%; inconclusive = no clear call, values can overlap the other calls; inactive = below that.
SMILES,BoNT-A LC inh2,BoNT-F LC inh,Autofluor counter,Vc quorum ag,Anthrax LF inh2
Cc1ccc(OCC(O)Cn2c(=N)n(Cc3ccccc3)c3ccccc32)cc1 (configuration not stated),-1,-3,22794*,i,-3
COc1cc(C(=O)NCCC2=CCCCC2)cc(OC)c1OC,1,4,22928*,6,0
CCN(CC(=O)Nc1c(F)cccc1F)C(=O)CCCN1C(=O)c2cccc3cccc(c23)C1=O,-1,6,3948,0,-7
CCN(CC)S(=O)(=O)N1CCC(C(=O)NC2CCCc3ccccc32)CC1 (configuration not stated),5,6,20617*,0,0
CC(C)(C)OC(=O)N1CCC[C@H]1C(=O)N/N=C/c1cccc2nccnc12,0,-10,5913,-1,4
Cc1ccc(CNc2nnnn2C)cc1,-1,-3,4201,0,-5
COc1ccc(C2C(C(C)=O)=C(O)C(=O)N2CCc2ccccc2)c(OC)c1 (configuration not stated),0,-4,16192*,-2,-1
O=C1CC(C(=O)N(c2ccc(F)cc2)C(C(=O)NC2CCCC2)c2ccccn2)CS1 (configuration not stated),1,0,22756*,0,-1
COc1ccc(Br)cc1C1NC(=O)c2c(sc3c2CCN(C)C3)N1 (configuration not stated),8,6,3247,i,11
CCCNC(=O)COc1ccc(S(=O)(=O)Nc2ccc(C)cc2)cc1,2,2,22233*,0,-1
CC(C)Oc1ccc(C(=O)NCC(=O)O)cc1,1,-5,4728,0,0
Cc1ccc(S(=O)(=O)N2CCCC(C(=O)NCCC3=CCCCC3)C2)cc1 (configuration not stated),-1,-2,21132*,0,-1
Cc1ccc(NC(=S)NC(NC(=O)c2ccco2)C(Cl)(Cl)Cl)cc1 (configuration not stated),0,9,2296,-2,0
CC(C)C[C@H](NS(=O)(=O)c1ccc(Br)cc1)C(=O)O,3,1,22565*,0,-2
C[C@H](CO)N1C[C@H](C)[C@@H](CN(C)C(=O)Nc2ccc(F)cc2)Oc2ncc(-c3ccc(F)cc3)cc2C1=O,0,2,3135,i,-6
CCOC(=O)C1=C(c2ccccc2)N=c2s/c(=C\c3ccco3)c(=O)n2C1c1cccs1 (configuration not stated),8,-4,11119,1,8
COc1ccc2c(c1)CC1(CN2C)C(=O)NC(=O)N(c2ccc(F)cc2)C1=O (configuration not stated),0,0,22766*,i,-1
CCc1nnc(NC(=O)CSc2nnc(-c3ccccc3O)n2CC)s1,-4,-3,25104*,0,0
CCC(C)(C(=O)NC1CCCCC1)N(Cc1ccco1)C(=O)c1cnccn1 (configuration not stated),0,-2,16804*,-6,-5
CC(c1ccccc1)C1C(C#N)=C(N)OC2=C1C(=O)CC(C)(C)C2 (configuration not stated),-2,0,23366*,5,-1
C=CCc1ccccc1OCCn1ccnc1,-2,-8,10388,nt,6
CC(C)CC(NC(=O)C(COCc1ccccc1)NC(=O)OC(C)(C)C)C(=O)NN (configuration not stated),-1,2,4330,0,-8
CC1CCN(S(=O)(=O)c2ccc3c(c2)c(=O)c(C(=O)NCc2cccs2)cn3C)CC1,-1,3,11099,0,-3
CCOC(=O)CN(C(=O)CSc1nnc2c(n1)[nH]c1ccc(OC)cc12)c1ccc(F)cc1,-1,-5,22990*,2,1
O=C(CCNC(=O)c1ccc(Br)cc1)NC1CCCc2ccccc21 (configuration not stated),3,10,?,1,2
SMILES,BoNT-A LC inh2,BoNT-F LC inh,Autofluor counter,Vc quorum ag,Anthrax LF inh2
Cc1[nH]c2ccccc2c1/C=N/NC(=S)NC(C)C,59*,-51,7206,-3,13
CN1CCn2c1nc(N1CCCCC1)nc2=O,-6,-9,21803*,-5,0
Cc1ccc(C)c(OCCCCn2ccnc2)c1,0,0,10363,-2,2
N/C(=N\OC(=O)CC1CCCCC1)c1ccc(Cl)cc1,0,2,4364,0,4
Cc1noc(NC(=O)c2cccc(Cl)c2Cl)c1C#N,0,3,4362,i,1
Nc1nc(C2C(=O)CCCC2=O)cs1,-3,-6,24150*,0,-2
CC1CCc2c(sc(NC(=O)COC(=O)c3ccccc3NCc3ccco3)c2C#N)C1 (configuration not stated),-1,-2,22501*,i,-9
COc1ccccc1NC(=O)c1ccccc1NC(=O)c1cc(Cl)ccc1NC(=O)c1ccco1,?,3,21221*,i,0
COc1ccccc1-c1nnc(Sc2nc([N+](=O)[O-])nn2C)o1,0,0,16481*,-1,-3
CC(=O)c1ccc(N=Nc2ccc(N)cc2)cc1,0,-3,3363,4,-8
CC(Sc1ccccn1)C(=O)Nc1ccccc1 (configuration not stated),0,0,20487*,i,-4
CCOC(=O)CN1C(=O)C(CC)Oc2ccccc21 (configuration not stated),-2,-4,24132*,0,-1
Cc1cccc(C)c1OCC(=O)NCC1COc2ccccc2O1 (configuration not stated),2,-5,8805,-7,3
CCOc1ccc2nc(NC(=O)CN3C(=O)C4CCCCC4C3=O)sc2c1 (configuration not stated),nt,nt,nt,i,nt
Cc1onc(-c2ccccc2Cl)c1C(=O)OCC(=O)Nc1ccc2c(c1)OCO2,2,4,3386,3,1
Cc1ccc(N=c2c([N+](=O)[O-])nn(-c3ccccc3)n2O)c(C)c1,-4,-5,17460*,0,-2
CCOc1ccccc1C1C(C#N)=C(N)SC(N)=C1C#N,24,51*,4715,0,21
COc1ccc(N2CCN(C(=O)CSc3nnc4c(C)cc5ccc(C)c(C)c5n34)CC2)cc1,-6,-6,21530*,-2,-2
O=C(O)C1C2CCCCC2=C2CCCCC2C1C(=O)Nc1nccs1 (configuration not stated),0,-8,2889,i,-4
Cc1ccc2nc(SCC(=O)c3ccc4c(c3)OCO4)[nH]c2c1,0,3,5248,i,-9
Cc1cc(=O)[nH]c2c1c(C)nn2C1CCCCC1,-2,-17,9882,-1,-7
O=C(Nc1cc(Cl)cc(Cl)c1)C(NCCO)c1ccccc1 (configuration not stated),2,0,22640*,1,-1
CCc1nnc(NC(=O)C2CCCN(c3nc(C)cc(C)n3)C2)s1 (configuration not stated),2,-1,18689*,i,-1
CCC(=O)NCCC(c1ccco1)c1ccccc1OC (configuration not stated),2,14,4656,0,2
O=C(Nc1ccccc1C(=O)NCc1ccccc1)c1ccccc1Br,-1,7,10030,0,-3
CC1(C)CC(NC(=O)C23CCC(C)(/C(=N/O)C2)C3(C)C)CC(C)(C)N1 (configuration not stated),?,-1,22387*,i,0
COc1ccc(-n2c(SC)nc(O)c(Cc3ccccc3)c2=O)cc1,?,-2,22787*,-1,0
Cc1cc(C)n2nc3nc4c(cc3c2n1)CCCC4,?,6,19863*,-1,2
COc1cccc(N2CCN(c3ncccn3)CC2)c1,0,-15,9764,-2,4
CC(OC(=O)c1cccc(-n2cnnn2)c1)c1nc2ccccc2c(=O)[nH]1 (configuration not stated),-1,-5,3075,0,0

# Screening results as filed in PubChem BioAssay.
